The list is not random: actives were taken first. Their share in the collection is about 4.3%.
Giardia kill – kills Giardia lamblia. Giardia lamblia trophozoite viability. AID 540267. activity change, % at 7.66 µM, hits read low. hit rate 0.15% among 340,000; in the data active = activity change below about -80%; inconclusive = between about -30% and that limit;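 also: parasites exposed to compound for two days anaerobically before the ATP read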
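ATP-content bioluminescence gauges trophozoite survival. Cells (100/well) receive compound and incubate anaerobically for 48 hrs at 37 deg C; detection reagent follows for 15-30 min at room temperature.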
MCF10A rereplic – induces DNA re-replication in MCF 10a normal breast cells | MCF 10A DNA re-replication, Hoechst nuclear intensity, 48 h | Potency, µM (highest dose often 46.1 µM), actives largely listed as activators | hit rate 2.9% among 350,000 | AID 624296; also: nearly all actives have a fitted effect of over 50% in size
uPA surface inh – cell surface uPA generation inhibition; cell surface uPA generation assay, qHTS; hit rate 0.31% among 330,000; AID 540303; Potency, µM (highest dose often 38.3 µM), usual class: inhibitors; active = well fitted inhibition curve with a large enough effect; inconclusive = small, poorly fitted or top-dose-only effect; inactive = no such curve, though single readings can be large or run the other way; tested in mouse RAW 264.7 cells; also: nearly all actives have a fitted effect of over 55% in size
SW480 rerep – induces DNA re-replication in SW480 colon adenocarcinoma cells. SW480 DNA re-replication, Hoechst DNA content imaging, 48 h. Potency, µM (doses to about 46.1 µM), most hits filed as activators. hit rate 1.8% among 340,000; also: nearly all actives have a fitted effect of over 55% in size
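Readout is total intensity of Hoechst-stained nuclei, excited at 405 nm and collected at 500-530 nm. Compound treatment lasted 48 hr at 37 C in 5% CO2 before staining.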
Of the large screens only hits and unclear results are named; the others gave an inactive call. Unless noted, calls follow the shape of the dose curve; as a rule, active = well fitted activation curve with a large enough effect; inconclusive = small, poorly fitted or top-dose-only effect; inactive = no such curve, though single readings can be large or run the other way.

COc1ccc(NS(=O)(=O)c2ccc(O)c(NC(=O)c3cc4c(C)nn(-c5ccc(F)cc5)c4s3)c2)cc1	MCF10A rereplic 8.2µM, SW480 rerep inconclusive
CCOC(=O)N1CCN(C(=O)Nc2ccc3nc(C)sc3c2)CC1	none
COc1ccccc1C(=O)O/N=C(\N)c1ccccn1	none
COc1cc(/C=C(\C#N)c2ccccn2)ccc1OCc1ccccc1	none
CN(Cc1ccccc1)Cc1ccccc1C(O)c1ccccc1 (stereo unspecified)	MCF10A rereplic inconclusive
C=CCn1cc(/C=C/c2cc[n+](C)cc2)c2ccccc21	MCF10A rereplic inconclusive, uPA surface inh 10µM, SW480 rerep inconclusive
Cc1[nH]c2ccccc2c1/C=C/C(=O)c1ccncc1	SW480 rerep inconclusive
Cc1cccc(-c2cnn(-c3ccccc3)c2N)c1	uPA surface inh inconclusive, SW480 rerep 18µM
O=C(Nc1cccnc1Cl)c1ccc(Cl)c([N+](=O)[O-])c1	Giardia kill inconclusive, SW480 rerep 23µM
COc1ccccc1/C=C/C(=O)NC(=S)N1CCN(C)CC1	none
Cc1ccc2c(c1C)-c1c(ccc(C)c1C)C(=O)C2=O	MCF10A rereplic 4.11µM, SW480 rerep 3.26µM
Cn1nnnc1SCC(=O)Nc1ccc(Oc2ccc(Cl)cc2)cc1	MCF10A rereplic 8.2µM, SW480 rerep 14.6µM
O=C(CCN1C(=O)/C(=C/c2ccccc2F)SC1=S)N[C@@H](CO)Cc1ccccc1	MCF10A rereplic inconclusive, SW480 rerep 22.4µM
CCc1ccc(N=C2NC(=O)/C(=C/c3cc(Br)c(OCC(=O)O)c(OC)c3)S2)cc1	MCF10A rereplic inconclusive
O=C(C[C@H]1C/C=C\CC[C@H](Cc2ccc(F)cc2)C(=O)OC[C@H]2CCCN2C1=O)NCCO	uPA surface inh inconclusive
CSc1ccc(/C=C/c2cc(=O)c3ccccc3[nH]2)cc1	MCF10A rereplic inconclusive
NNC(=O)c1cc2ccccc2[nH]1	MCF10A rereplic 12µM, SW480 rerep 18µM
COc1nn(-c2ccccc2)c(=O)c(Cl)c1Cl	MCF10A rereplic 3.66µM, SW480 rerep 2.91µM
O=C(Nc1ccccc1)OC[C@H](CN1CCCCC1)OC(=O)Nc1ccccc1	none (no result: Giardia kill, uPA surface inh)
CCCCc1c(C)[nH]c2nc3ccccc3n2c1=O	none
O=C1C2C(c3ccccc3)CC=CC2C(c2ccc3ccccc3c2)N1Cc1ccccc1 (stereo unspecified)	none (no result: MCF10A rereplic, uPA surface inh, SW480 rerep)
COc1cc(/C=C2\C(=N)N3N=C(S(C)(=O)=O)SC3=NC2=O)cc(OC)c1OCCOc1ccccc1C	none
CCCCN(C(=O)c1cc(S(=O)(=O)N2CCCCCC2)ccc1OC)c1c(N)n(CCC)c(=O)[nH]c1=O	none
CCc1ccc(N=C2NC(=O)/C(=C/c3cc(OC)c(OC)c(OC)c3)S2)cc1	MCF10A rereplic 12µM, SW480 rerep inconclusive
Cc1cccc(-n2ncc3c(NC4CCCCC4)ncnc32)c1	uPA surface inh 11µM
COc1ccc(Oc2ccc(/C=C/C(=O)c3cccc(OC)c3)cc2[N+](=O)[O-])cc1	MCF10A rereplic 6.5µM, SW480 rerep inconclusive
O=C(c1cccc(S(=O)(=O)NCc2ccccc2)c1)N1CCN(c2ccc(F)cc2)CC1	none
O=C/C(=C\Nc1ccc(Cl)cn1)c1nc2cc(Cl)ccc2o1	MCF10A rereplic 16µM
Cc1cccc2cc(CNCc3ccccc3)c(Cl)nc12	none
CC1CCN(C(=O)c2ccc(CNS(=O)(=O)c3ccc(C(C)(C)C)cc3)cc2)CC1	uPA surface inh inconclusive
COc1ccccc1Nc1cc2cc(Br)ccc2c(=O)[nH]1	MCF10A rereplic 21µM, uPA surface inh 3.2µM, SW480 rerep inconclusive
COc1cccc(-c2nc3ccc(C(=O)NC(C)Cc4cccnc4)cc3o2)c1 (stereo unspecified)	none
CC12CCC=CC1C(c1ccc(C(F)(F)F)cc1)N(Cc1ccccc1)C2=O (stereo unspecified)	none (no result: MCF10A rereplic, uPA surface inh, SW480 rerep)
O=C(OCC(=O)c1c[nH]c2ccccc12)c1cc2ccccc2cc1O	MCF10A rereplic 12µM
O=C(O)c1ccc2[nH]c3c(c2c1)CSCC3	none
COc1ccc(-c2c(C)n([O-])c(C)c(C)[n+]2=O)cc1OC	none
CCOC(=O)c1sc(/N=C/c2c(O)ccc3ccccc23)cc1C	MCF10A rereplic 14.6µM
CC(/C=N/NC(=O)c1cccc(F)c1)=C\c1ccccc1	MCF10A rereplic inconclusive, uPA surface inh inconclusive, SW480 rerep 14.6µM
COc1ccc(NS(=O)(=O)c2cc(-c3cnc(C4CC4)o3)ccc2C)cc1	MCF10A rereplic 5.8µM, uPA surface inh inconclusive, SW480 rerep inconclusive
COc1ccccc1NS(=O)(=O)c1cc(C(=O)NC2CC(C)(C)NC(C)(C)C2)ccc1Cl	none
COc1ccc2cc(C3=CCCC3(C)C(=O)O)ccc2c1 (stereo unspecified)	none
COc1ccc(C(=O)Nc2cc(OC)ccc2OC)cc1	none
CCOC(=O)[C@@H]1[C@H]2COc3ccc(Br)cc3[C@@H]2N2C(=O)N(c3cccc(Cl)c3)C(=O)[C@@]12C	none
O=C(NCCCc1ccccc1)c1ccccc1O	MCF10A rereplic 15µM, SW480 rerep inconclusive
Cc1cc2nc(-c3ccc(SCC(=O)Nc4ccc(S(=O)(=O)N5CCCC5)cc4)nc3)[nH]c2cc1C	Giardia kill inconclusive, MCF10A rereplic 20.6µM, SW480 rerep inconclusive
CC(=O)c1cnc(N(C)C)s1	none
C/C(=N\NC(=O)CNC(=O)c1cccs1)c1ccc(Cl)c(Cl)c1	MCF10A rereplic inconclusive, SW480 rerep 3.7µM
COc1ccc(OC)c(S(=O)(=O)ON2C(=O)c3ccccc3C2=O)c1	MCF10A rereplic 6.51µM, SW480 rerep inconclusive
COc1ccc([C@H]2CC(=O)C=C(c3ccc(NC(C)=O)cc3)C2)cc1OC	none
Cc1cccc(NC(=S)NCc2ccc(F)cc2)c1C	none
CC(C)(C)c1ccc(CN2N=C(/C=C/c3ccccc3)CCC2=O)cc1	MCF10A rereplic 21µM, SW480 rerep inconclusive
Cc1cccc(NC(=O)CN2CCN(C(=O)CN3C(=O)NC4(CCCCC4C)C3=O)CC2)c1C (stereo unspecified)	none
CCN(CC)S(=O)(=O)c1cccc(NC(=O)CC2CCCC2)c1	none
CCOc1ncccc1C(=O)NCc1ccccc1Cl	MCF10A rereplic 0.92µM, SW480 rerep inconclusive
CCc1nc(SCc2ccccc2C#N)n[nH]1	none
CCOC(=O)c1c(C)oc2c1C(=O)c1ccccc1C2=O	Giardia kill -81.4, uPA surface inh inconclusive, SW480 rerep 3.66µM
Cc1nc2cc3c(cc2c(C)c1C(=O)OC(C)C)OCO3	none
C[C@]12C=C[C@H](O)CC1=CCC1C2CC[C@@]2(C)C1CCC21OCCO1 (stereo partly specified)	MCF10A rereplic 21µM, SW480 rerep inconclusive
O=C(Cc1ccc(F)cc1)Nc1ccc(Cl)cn1	none

Screening data from PubChem BioAssay.
